A short description of assay [1]: compounds altering viability of human ES cells (AID 493140; call rule not given here;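 note: cells exposed to compounds for four days before counting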). The settings on record: human embryonic stem cell survival screen; stronger effect = higher value.
Assay [2] is described as follows: P. berghei load reduction in hepatocytes – cell-based, HepG2, luciferase luminescence, HepG2 viability, primary screen (AID 624349; in the data active = parasite load remaining mostly below about 12%, no sharp cut-off; inactive = mostly above about 10%;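 note: 100% = mean of DMSO negative control wells on the same plate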). The following applies: P. berghei liver stage in HepG2, luciferase luminescence, concentration not given here; parasite load remaining: stronger effect = lower value; viability: measured here: HepG2 viability without parasites.
A short description of assay [3]: Wnt pathway potentiators raising nuclear beta-catenin – imaging, WNT3A-conditioned medium, mouse C2C12, NPC library, primary screen (AID 1117326; in the data active = nuclear beta-catenin stimulation mostly above about 4.2%, no sharp cut-off; inactive = mostly below about 10%). The settings on record: stronger effect = higher value.
Assay [4] is described as follows: stimulators of insulin release from INS-1E, primary screen, cell-based, 5 mM glucose, NPC library (AID 1117329;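 active = compound raises insulin release from rat beta cells at 5 mM glucose, no numeric limit stated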). The settings on record: rat INS-1E insulin secretion, at 10 µM, stronger effect = higher value.
Assay [5] is described as follows: growth inhibition of GSK3B-pretreated HCT116 cells – cell-based, CellTiter-Glo, 0.2 to 20 µM (AID 1117336;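 active = compounds lowering colon cancer cell viability after pretreatment blocking the GSK3B kinase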). The settings on record: HCT116 viability after GSK3B inhibitor, at 20 µM, stronger effect = higher value. A general note: ATP-based viability assays read luminescence as a measure of living cells.
Assay [6] is described as follows: inhibition of endothelial tube formation, primary screen, imaging, VEGF stimulated, CD31 staining, tube area, NPC library (AID 1117340;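 active = compound that reduces growth-factor-driven endothelial tube area in a mixed cell culture, no cutoff stated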). The following applies: VEGF-stimulated ADSC/ECFC co-culture, at 10 µM, stronger effect = higher value.
A short description of assay [7]: GLP1 release stimulators, primary, NCI-H716, NPC library (AID 1117341;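 active = compound raises GLP1 secretion from the human gut endocrine cells, with no numeric limit stated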). The following applies: NCI-H716 cells, at 10 µM, stronger effect = higher value.
Assay [8] can be described thus: HCT116 colon cancer cell growth inhibition, primary screen, CellTiter-Glo luminescence, NPC library (AID 1117342;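 active = compounds that lower survival of HCT116 colon cancer cells in the luminescence readout, no numeric limit stated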). The following applies: at 20 µM (top of the series).
Assay [9] can be described thus: reduced SW480 viability measured with CellTiter-Glo, NPC library, primary (AID 1117343;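 active = compounds that lower viability of the colon cancer cells in the luminescence readout, with no numeric limit stated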). The following applies: CellTiter-Glo luminescence; at 20 µM (top of the series) unless noted.
Assay [10] is described as follows: NPC library primary testing for decreased DLD-1 cell viability via CellTiter-Glo (AID 1117346;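 active = compounds that lower survival of DLD-1 colon cancer cells in the luminescence readout, no cutoff given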). The following applies: DLD-1 viability, CellTiter-Glo luminescence; at 20 µM (top of the series).
A short description of assay [11]: EMT-state selective cytotoxicity in co-culture – imaging, PC-3E GFP, TEM4-18 mCherry, primary screen (AID 1345086;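 active = compounds killing one labelled cell type while sparing the other, by normalised counts and ratio limits, not self-fluorescent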;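 for all read-outs here: cells exposed to compound for 72 h before imaging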;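 for red/green cell ratio (normalised): normalised mesenchymal count divided by normalised epithelial count so high means epithelial killing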). The settings on record: PC-3E GFP / TEM4-18 mCherry co-culture, imaging cell counts, at 1 µM; for red/green cell ratio (normalised): actives lie on both sides, counts scaled to control wells, 1 = unselective.
The nature of assay [12]: viability loss with induced miR-34 in A549 – imaging, A549 dox-inducible miR-34, nuclei and caspase counts, primary screen (AID 1347080). The settings on record: A549 miR-34 inducible, Hoechst nuclei count, 48 h.
Assay [13] is described as follows: MELAS cybrid and Rieske KO viability enhancers – cell-based, MELAS cybrids, Rieske KO mouse fibroblasts, CellTiter-Glo, primary screen (AID 1508586;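 active = mean z-score across replicates of 1.96 or higher in either the MELAS or the Rieske mutant cell line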;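 note: z relative to plate mean and SD of compound and empty wells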). The settings on record: low glucose.
Assay [14] addresses NAD(+) hydrolase SARM1 (Homo sapiens) (UniProt Q6SZW1). The assay can be described thus: blocking NAD cleavage by SARM1 SAM-TIR – cell lysate, NAD-Glo luminescence (AID 1508614;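 active = compound whose remaining NAD level is above about 45 nM, limit read from the data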;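 note: higher remaining NAD means stronger inhibition of SARM1 NADase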). The settings on record: SAM-TIR HEK293T lysate NADase, at 1 µM, stronger effect = higher value.
[15] abbreviates: measured here: epithelial PC-3E GFP cell survival.
The mark [16] stands for this setting: measured here: mesenchymal TEM4-18 mCherry cell survival.
[17] abbreviates: stronger effect = lower value, cell number ratio, induced over uninduced.
The mark [18] stands for this setting: measured here: relative caspase fold change +Dox/-Dox.
Setting [19] is: measured here: total cells with miR-34 induction, stronger effect = lower value.
Where [20] appears, read: measured here: total cells without miR-34 induction.
[21] abbreviates: MELAS cybrid survival, CellTiter-Glo 48 h, stronger effect = higher value.
The mark [22] stands for this setting: Rieske KO mouse fibroblast survival, CellTiter-Glo 72 h.

SMILES strings stand for the structures. Where “and” joins values, the source holds several entries; their conditions need not be identical. Equal values may be shown once. Calls of active or inactive are those of the source.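 Rule for the calls, unless noted: active = compounds whose cell count with miR-34 switched on is under 0.7 times the count with it off; inactive = the rest.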

Experimental findings from PubChem BioAssay are described below.

NAD(+) hydrolase SARM1 (Homo sapiens), sequence (Q6SZW1 whole entry, looked up): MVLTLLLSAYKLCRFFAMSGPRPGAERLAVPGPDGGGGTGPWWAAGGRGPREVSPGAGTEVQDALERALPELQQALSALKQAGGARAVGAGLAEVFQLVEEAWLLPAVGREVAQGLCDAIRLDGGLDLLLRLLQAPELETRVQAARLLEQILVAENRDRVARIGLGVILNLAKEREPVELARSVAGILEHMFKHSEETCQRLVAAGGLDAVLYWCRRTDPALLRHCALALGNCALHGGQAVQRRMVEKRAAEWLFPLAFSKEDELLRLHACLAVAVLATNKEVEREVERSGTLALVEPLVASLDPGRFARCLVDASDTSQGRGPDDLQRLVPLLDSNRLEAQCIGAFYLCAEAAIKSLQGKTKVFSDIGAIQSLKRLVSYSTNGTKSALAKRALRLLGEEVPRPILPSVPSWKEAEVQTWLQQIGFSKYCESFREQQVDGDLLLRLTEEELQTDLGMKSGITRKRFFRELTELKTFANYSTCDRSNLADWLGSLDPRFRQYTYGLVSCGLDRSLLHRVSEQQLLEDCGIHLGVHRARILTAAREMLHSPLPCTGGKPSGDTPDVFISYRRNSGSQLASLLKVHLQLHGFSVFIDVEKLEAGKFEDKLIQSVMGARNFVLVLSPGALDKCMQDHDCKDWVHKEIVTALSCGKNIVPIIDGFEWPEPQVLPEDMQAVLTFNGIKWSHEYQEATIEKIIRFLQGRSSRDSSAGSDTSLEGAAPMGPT

Usually viability stands for a per cent measure of how many cells are alive, often set against a control. As to `O=C(O)Cc1ccc(-c2ccccc2)cc1`, the survival in assay [1] is 7.67 (inactive). Besides, the parasite load remaining in [2] was 98.2% (inactive). Further, the viability in assay [2] is 99.7%. The nuclear beta-catenin stimulation is -0.4% (inactive) in assay [3] (at 10 µM) and 0.3% in assay [3] (stimulation, at 2 µM). In addition, in [4], the insulin secretion stimulation was -1.1% (inactive). In addition, the viability decrease in assay [5] was -34.7% (inactive). Moreover, the tube area decrease in assay [6] was 6.9% (inactive). In addition, the GLP1 secretion stimulation in assay [7] is 1.7% (inactive). Further, in assay [8], the inhibition of viability was 2.33% (inactive). In addition, the figures for the viability decrease (inhibition) in assay [9] and in [10] were 7.7% (inactive) and -10.7% (inactive), respectively. Also, in assay [11], the red/green cell ratio (normalised) was 0.72 (inactive). Besides, the results for the normalised cell number in assay [11] (setting [15]) and in assay [11] (setting [16]) were 1.44 and 1.04, respectively. Also, the figures for the fold change in assay [12] (setting [17]) and in assay [12] (setting [18]) were 0.915 (inactive) and 1.39, respectively. Further, the cell count in assay [12] (setting [19]) is 9920; in [12] (setting [20]), 10800. The results for the z-score in [13] (setting [21]) and in [13] (setting [22]) were 0.702 (inactive) and -0.122, respectively. Further, the remaining NAD in assay [14] is 10 nM (inactive).

In the case of `CCCOc1cc(N)ccc1C(=O)OCCN(CC)CC`, in assay [1], the survival was 9.5 (inactive). The parasite load remaining in assay [2] was 77.2% (inactive). In assay [2], this compound came in with a viability of 75.5%. Further, the nuclear beta-catenin stimulation was 0% (inactive) in assay [3] (at 10 µM) and 0.6% in [3] (stimulation, at 2 µM). For the same compound, in assay [4], the insulin secretion stimulation was 4.5% (inactive). The viability decrease in [5] was -4.1% (inactive). The tube area decrease in assay [6] was -15.3% (inactive). For the same compound, the GLP1 secretion stimulation in assay [7] was -1.7% (inactive). Also, the inhibition of viability in assay [8] was -3.9% (inactive). Moreover, the viability decrease (inhibition) in [9] was 4% (inactive); in assay [10], -9.1% (inactive). The red/green cell ratio (normalised) in assay [11] is 1 (inactive). In addition, the normalised cell number in [11] (setting [15]) and in assay [11] (setting [16]) was 1.21 each time. The fold change is 0.973 (inactive) in [12] (setting [17]) and 0.697 in assay [12] (setting [18]). The cell count in assay [12] (setting [19]) came out at 9580; in [12] (setting [20]), 9850. Also, the z-score was -0.734 (inactive) in [13] (setting [21]) and -0.617 in assay [13] (setting [22]). The remaining NAD in [14] is 10 nM (inactive).

Regarding `CN1C(=O)CC(c2ccccc2)C1=O` (stereo not drawn), the survival in [1] was 19.1 (inactive). For the same compound, the parasite load remaining in assay [2] was 94.6% (inactive). Also, the viability in assay [2] is 73.1%. Moreover, the nuclear beta-catenin stimulation is 0.4% (inactive) in [3] (at 10 µM) and 0.3% in assay [3] (stimulation, at 2 µM). For the same compound, the insulin secretion stimulation in [4] is -0.7% (inactive). Further, the viability decrease in assay [5] was 4.95% (inactive). Further, in [6], the tube area decrease was -2.7% (inactive). The GLP1 secretion stimulation in assay [7] is -0.4% (inactive). Further, in assay [8], the inhibition of viability is -5.7% (inactive). Besides, the viability decrease (inhibition) in assay [9] is 54.4% (active); in assay [10], 12.9% (inactive). Besides, the red/green cell ratio (normalised) in [11] was 0.99 (inactive). Moreover, the values for the normalised cell number in [11] (setting [15]) and in assay [11] (setting [16]) were 1.01 and 1, respectively. Moreover, the fold change in assay [12] (setting [17]) is 0.941 (inactive) and 0.972 (inactive); in assay [12] (setting [18]) it was 1.17 and 0.864. Also, the cell count in assay [12] (setting [19]) was 9250 and 9510; in [12] (setting [20]), 9830 and 9780. The figures for the z-score in assay [13] (setting [21]) and in assay [13] (setting [22]) were 0.397 (inactive) and 0.0941, respectively. In addition, in assay [14], the remaining NAD is 10 nM (inactive).

Turning to `CC(=O)Nc1ccc(C(=O)O)cc1`, the nuclear beta-catenin stimulation in [3] (at 10 µM) is -0.6% (inactive); in [3] (stimulation, at 2 µM), 0.4%. Besides, the insulin secretion stimulation in assay [4] is -1.8% (inactive). Moreover, the viability decrease in assay [5] is -11.6% (inactive). For the same compound, the tube area decrease in assay [6] was -12.7% (inactive). The GLP1 secretion stimulation in [7] was -0.1% (inactive). For the same compound, the inhibition of viability in assay [8] is -18.3% (inactive). For the same compound, the viability decrease (inhibition) is 13.7% (inactive) in assay [9] and 11.3% (inactive) in [10]. In assay [11], the red/green cell ratio (normalised) was 1.14 (inactive). Besides, the results for the normalised cell number in assay [11] (setting [15]) and in assay [11] (setting [16]) were 0.87 and 0.99, respectively. Moreover, the fold change in assay [12] (setting [17]) is 0.937 (inactive); in assay [12] (setting [18]) it was 1.06. For the same compound, the cell count turned out to be 9250 in assay [12] (setting [19]) and 9880 in assay [12] (setting [20]). For the same compound, the remaining NAD in assay [14] is 10 nM (inactive).
